The values that follow come from PubChem BioAssay (EPA / NIEHS).

Common to all, as to settings: mRNA level, 48 h; actives raise or lower the signal
Read-out in assay [1]: Bcl-2 (BAX) gene, BAX (gene 581)
The assay can be described thus: LTEA_HepaRG_BAX: Life Technologies and Expression Analysis (LTEA) Assay for Bcl-2 (BAX) gene using HepaRG (AID 2283470). Summed up: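 HepaRG (human liver), 48 h exposure, duplicate wells. 8-pt curve, half-log from 100 uM, 0.5% DMSO. BAX transcript by TaqMan qRT-PCR; ACTB/GAPDH/POLR2A normalization; gain or loss vs DMSO baseline.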

Read-out in assay [2]: adenosine kinase (ADK) gene, ADK (gene 132)
As to the kind of experiment: LTEA_HepaRG_ADK: Life Technologies and Expression Analysis (LTEA) Assay for adenosine kinase (ADK) gene using HepaRG (AID 2283471). Summed up: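 ADK expression quantified by qRT-PCR, normalised to three housekeeping genes, after 48 h exposure of HepaRG cells to eight concentrations (top 100 uM, half-log steps, duplicate, 0.5% DMSO). Up- or down-regulation fitted relative to vehicle.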

Read-out in assay [3]: Alpha-fetoprotein (AFP) gene, AFP (gene 174)
As to the kind of experiment: LTEA_HepaRG_AFP: Life Technologies and Expression Analysis (LTEA) Assay for Alpha-fetoprotein (AFP) gene using HepaRG (AID 2283472). Put shortly: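 HepaRG, single lot; 48 h post-plating -> serum-free induction medium; cpd 8-pt, 100 uM top, half-log, 0.5% DMSO, duplicate, 48 h. RNA -> qRT-PCR AFP, norm ACTB/GAPDH/POLR2A. Bidirectional fit vs DMSO.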

Read-out in assay [4]: Apolipoprotein A-V (APOA5) gene, APOA5 (gene 116519)
As to the kind of experiment: LTEA_HepaRG_APOA5: Life Technologies and Expression Analysis (LTEA) Assay for Apolipoprotein A-V (APOA5) gene using HepaRG (AID 2283474). Summed up:
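Differentiated HepaRG cells in serum-free induction medium, exposed 48 h in duplicate to eight half-log concentrations topping at 100 uM (0.5% DMSO). APOA5 mRNA by Fluidigm TaqMan qRT-PCR, normalized to ACTB, GAPDH and POLR2A; bidirectional fit versus DMSO.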

Read-out in assay [5]: Apoptosis regulator Bcl-2 (Homo sapiens) (UniProt P10415)
The assay can be described thus: LTEA_HepaRG_BCL2: Life Technologies and Expression Analysis (LTEA) Assay for Bcl-2 gene using HepaRG (AID 2283475). Summed up: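 HepaRG, plated 48 h then switched to serum-free induction medium; dosed 48 h, 8 conc. (max 100 uM, half-log steps), duplicate, 0.5% DMSO. Lysis in RLT, RNA isolated, TaqMan qRT-PCR for BCL2; ACTB/GAPDH/POLR2A normalisation; bidirectional fit vs DMSO.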

Read-out in assay [6]: Bcl-2 (BID) gene, BID (gene 637)
The assay can be described thus: LTEA_HepaRG_BID: Life Technologies and Expression Analysis (LTEA) Assay for Bcl-2 (BID) gene using HepaRG (AID 2283476). Summed up: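 Transcript levels of BID, measured by qRT-PCR and normalized to three housekeeping genes, were fitted bidirectionally against DMSO controls. Cells were HepaRG, dosed 48 h at up to 100 uM.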

Read-out in assay [7]: Caspase-3 (Homo sapiens) (UniProt P42574)
As to the kind of experiment: LTEA_HepaRG_CASP3: Life Technologies and Expression Analysis (LTEA) Assay for cysteine-aspartic acid protease (CASP3) using HepaRG (AID 2283477). Put shortly: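 Differentiated HepaRG cells, plated 48 h, were treated in duplicate in serum-free induction medium for 48 h with eight half-log concentrations up to 100 uM in 0.5% DMSO. CASP3 mRNA measured by qRT-PCR, normalized to ACTB, GAPDH, POLR2A.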

Read-out in assay [8]: Cytochrome P450 (CYP24A1), CYP24A1 (gene 1591)
The assay can be described thus: LTEA_HepaRG_CYP24A1: Life Technologies and Expression Analysis (LTEA) Assay for Cytochrome P450 (CYP24A1) using HepaRG (AID 2283478). Put shortly: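 HepaRG cells plated 48 h, then exposed in duplicate in serum-free induction medium for 48 h to 8-point half-log series from 100 uM in 0.5% DMSO. CYP24A1 mRNA by Fluidigm qRT-PCR, normalized to ACTB, GAPDH, POLR2A; bidirectional fit versus DMSO.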

Read-out in assay [9]: cysteine-aspartic acid protease (CASP8), CASP8 (gene 841)
As to the kind of experiment: LTEA_HepaRG_CASP8: Life Technologies and Expression Analysis (LTEA) Assay for cysteine-aspartic acid protease (CASP8) using HepaRG (AID 2283480). Summed up:
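Differentiated HepaRG cells in serum-free induction medium, 48 h exposure, eight-point half-log series from 100 uM in 0.5% DMSO, duplicates. CASP8 mRNA by qRT-PCR, normalized to ACTB, GAPDH, POLR2A; bidirectional fit versus DMSO.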

Read-out in assay [10]: Cytochrome P450 (CYP2B6), CYP2B6 (gene 1555)
The assay can be described thus: LTEA_HepaRG_CYP2B6: Life Technologies and Expression Analysis (LTEA) Assay for Cytochrome P450 (CYP2B6) using HepaRG (AID 2283481). Summed up:
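Differentiated human HepaRG cells in serum-free induction medium, dosed in duplicate for 48 h over 8 half-log concentrations topping at 100 uM (0.5% DMSO). CYP2B6 mRNA measured by TaqMan qRT-PCR, normalized to ACTB, GAPDH, POLR2A; bidirectional fit versus DMSO.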

Read-out in assay [11]: Cytochrome P450 2C19 (Homo sapiens) (UniProt P33261)
The assay can be described thus: LTEA_HepaRG_CYP2C19: Life Technologies and Expression Analysis (LTEA) Assay for CYP2C19 using HepaRG (AID 2283482). Put shortly:
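Differentiated HepaRG cells in serum-free induction medium exposed 48 h in duplicate, 8 concentrations from 100 uM by half-log steps in 0.5% DMSO. CYP2C19 mRNA measured by TaqMan qRT-PCR, normalized to ACTB, GAPDH, POLR2A. Bidirectional fit versus DMSO.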

Read-out in assay [12]: CYP2C8 (gene 1558)
As to the kind of experiment: LTEA_HepaRG_CYP2C8: Life Technologies and Expression Analysis (LTEA) Assay for CYP2C8 using HepaRG (AID 2283483). Summed up: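 Differentiated HepaRG cells in serum-free induction medium exposed 48 h in duplicate to 8 half-log concentrations from 100 uM in 0.5% DMSO. CYP2C8 mRNA by qRT-PCR normalized to ACTB, GAPDH, POLR2A; bidirectional fit versus DMSO.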

Read-out in assay [13]: CYP2C9 (gene 1559)
As to the kind of experiment: LTEA_HepaRG_CYP2C9: Life Technologies and Expression Analysis (LTEA) Assay for CYP2C9 using HepaRG (AID 2283484). Put shortly: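 Differentiated human HepaRG cells in serum-free induction medium were exposed 48 h to chemicals in 8-point half-log series from 100 uM (0.5% DMSO), in duplicate. CYP2C9 mRNA was measured by qRT-PCR, normalized to ACTB/GAPDH/POLR2A, with bidirectional fitting versus DMSO.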

Read-out in assay [14]: CYP2E1 (gene 1571)
The assay can be described thus: LTEA_HepaRG_CYP2E1: Life Technologies and Expression Analysis (LTEA) Assay for CYP2E1 using HepaRG (AID 2283485). Put shortly: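 Human liver line HepaRG, plated 48 h, then serum-free induction medium + chemical x 48 h; 8-pt CRC from 100 uM, half-log, 0.5% DMSO, n=2. Readout: CYP2E1 mRNA qRT-PCR vs ACTB/GAPDH/POLR2A; bidirectional fit vs DMSO.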

Read-out in assay [15]: CYP4A11 (gene 1579)
The assay can be described thus: LTEA_HepaRG_CYP4A11: Life Technologies and Expression Analysis (LTEA) Assay for CYP4A11 using HepaRG (AID 2283486). Put shortly:
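Differentiated HepaRG cells, 48 h after plating, exposed in duplicate for 48 h to 8 half-log concentrations up to 100 uM in 0.5% DMSO in serum-free induction medium. CYP4A11 mRNA measured by TaqMan qRT-PCR, normalized to ACTB, GAPDH and POLR2A.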

Read-out in assay [16]: Cytochrome P450 3A4 (Homo sapiens) (UniProt P08684)
The assay can be described thus: LTEA_HepaRG_CYP3A4: Life Technologies and Expression Analysis (LTEA) Assay for CYP3A4 using HepaRG (AID 2283487). Put shortly:
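Differentiated HepaRG cells, plated 48 h, then dosed 48 h in serum-free induction medium with 0.5% DMSO, 8 half-log concentrations up to 100 uM, duplicate. CYP3A4 mRNA by qRT-PCR, normalized to ACTB/GAPDH/POLR2A; bidirectional fit versus DMSO.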

Read-out in assay [17]: DNA damage-inducible transcript 3 (DDIT3), DDIT3 (gene 1649)
As to the kind of experiment: LTEA_HepaRG_DDIT3: Life Technologies and Expression Analysis (LTEA) Assay for DNA damage-inducible transcript 3 (DDIT3) using HepaRG (AID 2283488). Summed up:
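HepaRG plated 48 h, switched to serum-free induction medium, dosed 48 h (100 uM top, half-log, 8 pts, 0.5% DMSO, n=2); RNA isolated; DDIT3 by qRT-PCR; bidirectional curve fit vs DMSO.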

Read-out in assay [18]: Pro-epidermal growth factor (Homo sapiens) (UniProt P01133)
As to the kind of experiment: LTEA_HepaRG_EGF: Life Technologies and Expression Analysis (LTEA) Assay for Epidermal growth factor (EGF) using HepaRG (AID 2283489). Put shortly: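 HepaRG cells (~100,000/well, 48 h pre-culture) exposed in duplicate for 48 h in serum-free induction medium to 8 half-log concentrations up to 100 uM in 0.5% DMSO. EGF mRNA by qRT-PCR, normalized to ACTB/GAPDH/POLR2A; bidirectional fit versus DMSO.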

Read-out in assay [19]: Cytochrome P450 (CYP1A2), CYP1A2 (gene 1544)
As to the kind of experiment: LTEA_HepaRG_CYP1A2: Life Technologies and Expression Analysis (LTEA) Assay for Cytochrome P450 (CYP1A2) using HepaRG (AID 2283479). Put shortly:
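Differentiated human HepaRG cells in serum-free induction medium exposed 48 hours in duplicate to 8 half-log concentrations from 100 uM, 0.5% DMSO. CYP1A2 mRNA quantified by qRT-PCR, normalized to ACTB, GAPDH and POLR2A; bidirectional fitting versus DMSO.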

Active and inactive are the calls of the source. How the source made its calls: active means hit-call score of the fitted dose curve at least 0.9, where 1 is the maximum; inactive means score below 0.9.

Cytochrome P450 2C19 (Homo sapiens), sequence (P33261 whole entry, looked up): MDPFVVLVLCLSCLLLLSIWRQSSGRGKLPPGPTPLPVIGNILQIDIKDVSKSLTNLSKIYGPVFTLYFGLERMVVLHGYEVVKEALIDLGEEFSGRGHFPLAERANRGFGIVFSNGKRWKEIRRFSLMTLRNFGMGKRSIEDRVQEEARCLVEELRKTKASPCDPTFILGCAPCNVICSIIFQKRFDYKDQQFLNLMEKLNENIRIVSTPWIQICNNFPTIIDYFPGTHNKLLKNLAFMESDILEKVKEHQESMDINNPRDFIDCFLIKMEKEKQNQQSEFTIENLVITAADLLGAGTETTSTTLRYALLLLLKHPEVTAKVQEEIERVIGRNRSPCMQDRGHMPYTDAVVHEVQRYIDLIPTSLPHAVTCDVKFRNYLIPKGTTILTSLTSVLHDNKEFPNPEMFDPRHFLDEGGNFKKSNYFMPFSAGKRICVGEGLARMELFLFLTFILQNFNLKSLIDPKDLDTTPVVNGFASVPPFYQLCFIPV
Caspase-3 (Homo sapiens), sequence (P42574 whole entry, looked up): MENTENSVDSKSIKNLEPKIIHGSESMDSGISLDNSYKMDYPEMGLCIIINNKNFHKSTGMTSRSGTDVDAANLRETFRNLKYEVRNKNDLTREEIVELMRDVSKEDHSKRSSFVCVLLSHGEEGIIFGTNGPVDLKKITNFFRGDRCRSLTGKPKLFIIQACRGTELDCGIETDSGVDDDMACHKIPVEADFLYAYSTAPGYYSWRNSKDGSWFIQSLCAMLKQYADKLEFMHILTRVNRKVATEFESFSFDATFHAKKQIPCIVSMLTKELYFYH
Apoptosis regulator Bcl-2 (Homo sapiens), sequence (P10415 whole entry, looked up): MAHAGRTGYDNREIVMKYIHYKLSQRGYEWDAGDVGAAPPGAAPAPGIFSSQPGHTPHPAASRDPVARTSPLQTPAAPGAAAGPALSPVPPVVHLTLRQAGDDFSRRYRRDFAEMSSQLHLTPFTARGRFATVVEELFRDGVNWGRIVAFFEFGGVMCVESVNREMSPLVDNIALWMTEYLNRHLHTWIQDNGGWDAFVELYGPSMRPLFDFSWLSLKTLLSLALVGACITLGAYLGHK
Cytochrome P450 3A4 (Homo sapiens), sequence (P08684 whole entry, looked up): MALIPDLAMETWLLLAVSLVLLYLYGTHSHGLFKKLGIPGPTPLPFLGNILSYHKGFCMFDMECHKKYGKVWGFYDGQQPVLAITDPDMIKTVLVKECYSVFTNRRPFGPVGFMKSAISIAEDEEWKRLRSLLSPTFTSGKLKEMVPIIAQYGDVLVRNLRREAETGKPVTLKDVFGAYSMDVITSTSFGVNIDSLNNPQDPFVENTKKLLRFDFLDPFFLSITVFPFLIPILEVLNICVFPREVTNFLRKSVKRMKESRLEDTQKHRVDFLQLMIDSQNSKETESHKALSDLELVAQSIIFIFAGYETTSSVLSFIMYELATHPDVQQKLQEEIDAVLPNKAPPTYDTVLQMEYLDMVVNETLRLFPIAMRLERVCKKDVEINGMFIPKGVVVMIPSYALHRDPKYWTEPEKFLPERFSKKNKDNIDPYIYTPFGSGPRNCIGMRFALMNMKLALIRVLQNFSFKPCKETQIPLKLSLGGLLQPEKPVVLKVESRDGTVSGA

The AC50 is the midpoint of the concentration-response curve, whichever way the signal moves. As for `Cc1ccc2oc(CN(Cc3ccccc3)C(=O)Nc3c(F)cc(F)cc3F)c(-c3ccc(Cl)cc3)c2c1`, the call in [1], in assay [2], in assay [6], in assay [7], in assay [8] and in assay [9] was inactive. The outcome in [11], in assay [12] and in [18] was inactive. For the same molecule, the AC50 is 32 µM (active) in assay [3]; 44.2 µM (active) in assay [4]; 44.2 µM (active) in assay [5]; 77 µM (active) in assay [10]; 12.4 µM (active) in assay [13]; 28.4 µM (active) in assay [14]. Also, the AC50 in assay [15] was 34.8 µM (active); in assay [16], 5.39 µM (active); in assay [17] it was 64.3 µM (active).

Regarding `Cc1ccc(C(C)C)cc1`, the result in assay [1], in assay [2], in [3], in assay [5], in assay [6] and in assay [7] was inactive. For the same molecule, the result in [8], in [19], in [9], in assay [10], in [11] and in assay [12] was inactive. Further, the call in assay [13], in [14], in assay [15], in assay [16], in [17] and in [18] was inactive.

With `Cc1cc(F)ccc1-c1cc(N2CC[C@@H](O)[C@H]2CO)ncc1N(C)C(=O)C(C)(C)c1cc(C(F)(F)F)cc(C(F)(F)F)c1`, the AC50 in assay [1] was 74.8 µM (active); in assay [3], 18 µM (active); in [5], 19.7 µM (active); in [7] it was 76.6 µM (active); in assay [19] it was 21.1 µM (active); in assay [10], 22.3 µM (active). Also, the AC50 in assay [11] is 23.7 µM (active); in assay [12], 21.4 µM (active); in assay [14], 10.3 µM (active); in [15] it was 15.7 µM (active); in assay [17], 71.1 µM (active); in assay [18] it was 5.44 µM (active). Besides, the call in [2], in assay [6], in assay [8], in assay [9] and in [13] was inactive.
